Compound activity from PubChem BioAssay.
Gli-Sufu antag: Gli-Sufu pathway antagonists, primary screen, luciferase luminescence, Sufu-KO-LIGHT cells, uHTS; Sufu-KO-LIGHT fibroblasts, Gli luciferase reporter luminescence; inhibition, % at 5 µM; 0.74% of 340,000 active; AID 588413, 2011;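 active = inhibition above about 55%, limit read from the data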;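 note: 0% = DMSO-treated cells and 100% = wells with medium but no cells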
aSyn UTR inh: MLPCN primary screen, SNCA 5' untranslated region; inhibition, % (tested at 7.5 µM); 0.82% of 300,000 active; alpha-synuclein 5'UTR reporter, inhibitor activity; AID 1813, 2009; in the data active = inhibition above about 60%;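 note: H4 neuroglioblastoma cells stably carrying SNCA 5'UTR luciferase fusion; 0% = DMSO wells and 100% = positive control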
Jurkat NFkB inh: inhibitors of induced NF-kB luciferase reporter, primary screen, TCR NF-kB activation inhibitor project, cell-based, luminescence, uHTS. Jurkat, PMA/ionomycin-induced NF-kB luciferase reporter. inhibition, % at 4 µM. 0.53% of 330,000 active. AID 435003, 2010; in the data active = inhibition above about 50%
Shn3 inh set2: reduction of Shn3 3'UTR firefly luciferase signal, primary screen, Schnurri-3 inhibitor project, cell-based, Clone20 osteoblasts, set 2 | Clone20 osteoblast Shn3 3'UTR firefly luciferase, 24 h | 0.52% of 360,000 active | inhibition, % at 12.5 µM;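 active = mean inhibition of at least 75% with every replicate also reaching 75%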;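 note: 0% = median of neutral control wells and 100% = pilot-screen positive control compound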
TAG inh: inhibitors of triacylglycerol accumulation, primary screen, cell-based, uHTS, fluorescence, H9c2. H9c2 cells, Nile Red lipid (TAG) fluorescence; cells loaded with 200 µM oleic acid. inhibition, % at 12.5 µM. 0.66% of 230,000 active;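 active = pattern-corrected inhibition of lipid staining of at least 50% with the nuclear-stain viability signal not falling by more than 50%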;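 note: 0% = DMSO wells and 100% = triacsin C control wells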
697 NFkB inh: inhibitors of PMA/ionomycin-induced NF-kB reporter, 697 cells, primary screen, B-cell NF-kB inhibitor project, cell-based, luminescence, uHTS; 697 B-cell NF-kB luciferase reporter, 16 h; inhibition, % at 4 µM; 0.33% of 330,000 active; in the data active = inhibition above about 35%
An asterisk follows results filed as active; x = no result given. The list is not random: actives were taken first. Their share in the collection is about 2.3%.

SMILES | Gli-Sufu antag | aSyn UTR inh | Jurkat NFkB inh | Shn3 inh set2 | TAG inh | 697 NFkB inh
CCOC(=O)c1nc(NNC(=O)c2ccc([N+](=O)[O-])cc2)sc1C | 8 | 62* | -8 | 31 | -9 | 8
COc1cccc(NC(=O)Cn2nnc(C(=O)Nc3cc(Cl)ccc3OC)c2N)c1 | 30 | 30 | 12 | -4 | x | -1
COc1cccc(/C=N/NC(=O)c2cnccn2)c1O | -6 | 12 | 2 | 58 | 54* | -2
CN(C)CCCN(C(=O)c1ccc(S(=O)(=O)N2CCc3ccccc3C2)cc1)c1nc2ccc(F)cc2s1 | -3 | 99* | 16 | -3 | 57* | -57
O=C(Nc1ccccc1F)C1CCCN1S(=O)(=O)c1ccc(Cl)cc1 (stereo not drawn) | -13 | x | -1 | -2 | -10 | 8
Cc1ccc(OCCn2c(NC(=O)c3ccco3)nc3ccccc32)cc1 | -3 | 67* | -2 | 15 | -23 | 18
Oc1c(CN2CCCCC2)cc(COCc2ccccc2)c2cccnc12 | 92* | 92* | 8 | 92* | 154 | -33
COc1cccc(CNC(=O)c2ccccc2-c2ccccc2)c1 | 13 | -12 | -5 | 5 | -2 | -15
Cc1cc(Br)ccc1NC(=O)CNC(=O)Cn1ncc(Cl)c(Cl)c1=O | -10 | 63* | 28 | 58 | 56* | -26
O=C(c1cc([N+](=O)[O-])ccc1N1CCCCC1)N1CCc2ccccc21 | -9 | 81* | 49 | -29 | 19 | -24
COc1cc2c(c(OC)c1OC)C(=O)CC2 | 3 | 7 | 2 | 4 | -8 | -3
O=C(Nc1ccc(F)cc1F)c1ccc2c(c1)OCCO2 | -30 | -23 | -88 | -27 | x | -73
O=C(CN1CCN(c2ccc(F)cc2)CC1)N1CCC(Cc2ccccc2)CC1 | -1 | 35 | -12 | 0 | x | 6
O=C(Oc1ccccc1-c1csnn1)c1cccs1 | 0 | -25 | 5 | -13 | -4 | 6
CCn1cc(CN2CCC(C(=O)Nc3ccc(Oc4ccccc4)nc3)CC2)cn1 | 20 | -8 | 7 | -1 | -10 | 9
COc1cc(OC)c(C(=O)OCC(=O)Nc2cccc(S(=O)(=O)NC3=NCCCCC3)c2)cc1OC | 2 | x | x | 9 | -2 | x
CCn1cc(CNC(=O)c2cccc([N+](=O)[O-])c2)c(C)n1 | -8 | 15 | -10 | 0 | -5 | 10
CCCN1CCN(C(=O)CCCn2c(C)c3cnn(-c4ccccc4)c(=O)c3c2C)CC1 | 5 | 10 | 8 | -3 | 11 | 13
CC(=O)c1c(C)[nH]c(C(=O)Nc2ccc(C)cn2)c1C | 23 | 85* | -7 | 39 | 10 | -100
CCOC(=O)c1ccc(NC(=O)Cn2ncc(Cl)c(Cl)c2=O)cc1 | 1 | -2 | 27 | 98* | 55* | -6
CCOc1ccc(-c2cnc3ccccc3n2)cc1 | 1 | 92* | -46 | 61 | 7 | -195
CCC(=O)Nc1nc2ccccc2n1Cc1ccc(C)cc1 | 2 | 77* | -9 | 21 | 6 | -15
Cc1cc(C)c2nc(N(CCN(C)C)C(=O)c3ccc4ccccc4c3)sc2c1 | 17 | 7 | -6 | 8 | x | -1
CCOC(=O)c1c(CSC(=N)N)n(-c2ccc(C)cc2)c2cc(Br)c(OC(C)=O)cc12 | 24 | 55 | -6 | -20 | 74* | -32
c1ccc2c(c1)CSc1ccccc1N2 | -7 | 104* | -39 | 14 | 9 | -64
Cc1cc(C)c2sc(N(CCCN(C)C)C(=O)c3ccc(S(=O)(=O)N4CCCc5ccccc54)cc3)nc2c1 | 0 | -1 | 19 | -1 | 56* | -10
CC(=O)NS(=O)(=O)c1ccc(NC(=S)NC(=O)CC(C)C)cc1 | 0 | 1 | -9 | 4 | x | -1
COc1ccc(C[C@H]2CN3C(=NC[C@@H]3Cc3ccccc3)N2CCNC(=O)c2ccc(C)c(Br)c2)cc1 | 30 | 7 | 10 | -7 | 120* | 15
O=C(Nc1ccc([N+](=O)[O-])cc1)c1ccc(S(=O)(=O)N2CCCC2)cc1 | 2 | 12 | 13 | -1 | x | 5
